# Screening results as filed in PubChem BioAssay.
# SW480 rerep: induces DNA re-replication in SW480 colon adenocarcinoma cells. hit rate 1.8% among 340,000. Potency, µM (titrated, usually from 46.1 µM), inactives show at the top dose re-replication activation, most hits filed as activators. SW480 DNA re-replication, Hoechst DNA content imaging, 48 h. AID 624297; note: % of control where 0% means no effect; nearly all actives have a fitted effect of over 55% in size
#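 Hoechst fluorescence of nuclei (405 nm excitation, 500-530 nm emission) measured by plate-scanning imager after 48 hr compound exposure at 37 C; re-replication scored as increased number of nuclei with elevated intensity.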
# MCF10A rereplic: induces DNA re-replication in MCF 10a normal breast cells | Potency, µM (doses to about 46.1 µM), inactives show at the top dose activity, positive = re-replication, hits mostly activators | hit rate 2.9% among 350,000 | MCF 10A DNA re-replication, Hoechst nuclear intensity, 48 h | AID 624296; note: % of control where 0% means no effect; nearly all actives have a fitted effect of over 50% in size
# KB-V1 MDR tox: kills drug-selected multidrug resistant KB-V1 cells; hit rate 3.4% among 400,000; KB-V1 MDR cells viability, CellTiter-Glo, 72 h; Potency, µM (titrated, usually from 46.1 µM), usual class: cytotoxic; note: % is set by controls: 0 for no effect and ±100 for the full control effect; nearly all actives have a fitted effect of over 60% in size
#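 In this primary screen, KB-V1 cells overexpressing P-gp are incubated with library compounds (lowest to highest concentration) for 72 h at 37 degrees C before a luminescent ATP viability read.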
# ELG1 DNA repair: blocks ELG1-dependent DNA repair in HEK293T cells; HEK293T ELG1-luciferase reporter, luminescence, 16 h; DNA damage induced by 5-fluorouridine; Potency, µM (top dose mostly 46.1 µM), without a hit: at the highest dose activity change, negative = inhibition, most hits filed as inhibitors; hit rate 2.3% among 330,000; AID 504467; note: % is set by controls: 0 for no effect and ±100 for the full control effect; nearly all actives have a fitted effect of over 55% in size
#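 Overnight (16 hr) co-exposure of 2,000 cells/well to 5-fluorouridine and compound at 37 °C preceded detection. Luciferase was quantified via ONE-Glo luminescence; loss of signal denotes inhibition.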
# KB-3-1 tox: kills parental KB-3-1 adenocarcinoma cells; KB-3-1 viability, CellTiter-Glo ATP luminescence, 72 h; Potency, µM (top dose mostly 46.1 µM), usual class: cytotoxic; hit rate 1.4% among 400,000; note: % is set by controls: 0 for no effect and ±100 for the full control effect; nearly all actives have a fitted effect of over 60% in size
#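 Cytotoxicity measured as CellTiter-Glo luminescence after 72 h at 37 C. Compound titrations were pinned onto drug-naive KB-3-1 parental adenocarcinoma cells grown in DMEM with 10% FBS, and normalized data fitted to concentration-response curves.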
# Starred values were filed as active, the others as inactive; i = inactive; u = inconclusive; x = no result shown; [ ] = remark or other dose. Hits are enriched below; roughly 8.1% of the tested compounds scored in any of these assays. Calls come from the whole dose curve; as a rule, active = well fitted curve in the direction sought with a large enough effect; inconclusive = small, poorly fitted or top-dose-only effect, or another doubt; inactive = no such curve, though single readings can be large; an effect the other way counts as inactive or inconclusive. Potency is the fitted concentration of half-maximal effect.
SMILES,SW480 rerep,MCF10A rereplic,KB-V1 MDR tox,ELG1 DNA repair,KB-3-1 tox
COC(=O)c1c(C)n(-c2ccc(C)cc2)c2ccc(O)cc12,u,u,u,-27%,u
Cc1c(C=O)c2ccccn2c1C(=O)c1ccccc1,-4%,18%,u,u,i
CCN(CC)S(=O)(=O)c1ccc(N2CCOCC2)c(NC(=O)Cc2cccc3ccccc23)c1,-7%,-3%,i,7.3µM*,i
CC1Cc2cc(/C(O)=C3/C(=O)C(=O)N(Cc4ccncc4)C3c3ccc(N(C)C)cc3)ccc2O1 (configuration not stated),-1%,0%,u,8%,i
COc1ccc(O)c(/C=N/NC(=O)c2ccc(N3CCCC3=O)cc2)c1,2.3µM*,11%,i,8%,u
CCOC(=O)N1CCN(C(=O)CSCc2nc(-c3ccccc3C)oc2C)CC1,-4%,6%,18µM*,u,i
O=C(Nc1cccc(C(=O)N2CCOCC2)c1)NC1CCCCC1,-7%,-1%,i,-1%,i
COc1ccccc1Cn1c(C)c(C(=O)NCc2ccc3c(c2)OCCO3)sc1=O,x,x,u,x,i
O=C(O)/C=C/c1cccc(NS(=O)(=O)c2ccccc2)c1,-3%,9%,i,-5%,i
CCOC(=O)C1CCCN(C(=O)c2ccccc2SCCOC)C1 (configuration not stated),u,21µM*,i,2%,i
CCCCCCCCN1C(=O)[C@H](CC(=O)NCCCOCCCC)C[C@@]2(C(=O)OC)CC(C)(C)CC=C12,x,x,23µM*,x,18µM*
COc1cccc(Cn2c(C(C)n3c(-c4cnccn4)nc4ccccc43)nc3ccccc32)c1 (configuration not stated),x,x,16µM*,x,u
Nc1nc(C(=O)N2CCOCC2)nn1S(=O)(=O)c1ccc(Cl)cc1,1%,-1%,i,3%,i
CCn1c(C(=O)N2CCC(C(=O)N3CCN(c4ccccn4)CC3)CC2)cc2sccc21,-2%,9%,i,13µM*,i
Clc1ccccc1-c1nnc(-c2ccccc2CNc2ccccc2)o1,x,x,i,x,i
CCc1nc(SCC(=O)Nc2nc3c(s2)CCCC3)c2ccccc2n1,u,-182%[0.0737 µM],i,u,u
COc1cc(NC(=O)CSc2nnc3n2C(C)(C)Cc2ccccc2-3)cc(OC)c1,6%,14%,i,22µM*,i
S=c1[nH]nc(C2CCCCC2)n1/N=C/c1ccc(Br)cc1,-6%,u,i,-28%,i
Cc1cnc(C)c(Nc2nc(C(N)Cc3ccc(Cl)cc3)cs2)n1 (configuration not stated),x,x,21µM*,x,u
Cn1c(SCc2ccc(F)cc2)nnc1-c1ccccn1,-10%,1%,u,u,i
Cc1c(NCc2cc(Cl)cc(Cl)c2O)c(=O)n(-c2ccccc2)n1C,12%,u,21µM*,-19%,i
Nc1nc(SCC(=O)OCc2ccccc2)[nH]c(=O)c1NC(=O)c1ccco1,1%,-6%,i,6%,i
CC(C)[C@@H]1Cc2[nH][nH]c(=O)c2[C@H](C)O1,x,x,u,x,i
CC(C)(C)OC(=O)N1CCCC(C(=O)Nc2ccc(C(=O)NCCc3ccccc3)cc2)C1 (configuration not stated),1%,4%,i,x,i
Cc1cc(C(=O)CN2C(=O)C(=O)N(Cc3ccccc3)C2=O)c(C)n1Cc1ccccc1,-3%,14%,21µM*,16%,i
SMILES,SW480 rerep,MCF10A rereplic,KB-V1 MDR tox,ELG1 DNA repair,KB-3-1 tox
CCC(=O)N1CCc2cc(Br)cc(S(=O)(=O)Nc3c(C)n(C)n(-c4ccccc4)c3=O)c21,x,x,x,14%,x
S=c1nc(COc2ccccc2)[nH]c2ccccc12,-6%,-2%,i,u,i
O=C(CSc1ccccn1)Nc1nonc1[N+](=O)[O-],2%,7%,10µM*,u,u
Cc1ccc(C)c(CSC2=NN3CCCC(=O)N=C3S2)c1,27%,u,i,-7%,i
Cc1ccc(S(=O)(=O)N2CCN(C(=O)C3CCCCC3)CC2)cc1,u,2.9µM*,i,1%,i
CCCN(CC(=O)Nc1ccccc1OC)C(=O)c1cc(-c2ccccc2)nn1-c1ccccc1,-11%,u,i,21µM*,i
Cc1ccc(OCc2nnc(SCC(=O)c3ccccc3)n2-c2ccccc2)cc1,30%,u,i,23µM*,i
Cn1c(-c2ccc3ccccc3n2)nc2cnccc21,-2%,4%,10µM*,u,i
c1csc(-c2nc3ccccn3c2NC2CCCCC2)c1,-1%,u,u,-8%,i
Cc1cc(C)c(NC(=O)CNC(=O)CNC(=O)C2CCCCC2)c(C)c1,5%,8%,i,10%,i
CCN(CC(=O)Nc1ccc(C(=O)Nc2ccc(OC)cc2)cc1)Cc1nc2ccccc2c(=O)[nH]1,-19%,-3%,i,6.5µM*,i
Cc1cccc(-c2cc(C(=O)Nc3sc(C)c(C)c3C(N)=O)c3ccccc3n2)c1,-49%,0%,u,-13%,i
O=C(O)c1ccc(Cl)c(S(=O)(=O)N(Cc2ccccc2)c2ccccc2)c1,1%,9%,i,-3%,i
COc1ccc(C(=O)On2c(-c3ccc(Br)cc3)nc3ccccc3c2=O)cc1,u,9.2µM*,u,u,u
ClC(Cl)c1nnc(-c2ccccc2)c(-c2c[nH]c3ccccc23)n1,1%,26µM*,u,-13%,i
CCCCN1C(=O)c2ccc(C(=O)Nc3cccc(C)c3C)cc2C1=O,-3%,0%,i,19%,i
Cc1ccc(-n2c(O)c(C=NCc3ccccn3)c3ccccc3c2=O)cc1,10%,15%,i,-1%,i
O=C(Nc1ccc(Oc2ccccc2)cc1)C1CCCO1 (configuration not stated),u,7.3µM*,i,u,i
Cc1cc(Cl)ccc1OCC(=O)Nc1ccccc1N1CCOCC1,1%,21%,15µM*,11%,u
CNC(=O)C(=O)NCC1CCCN1S(=O)(=O)c1cccs1 (configuration not stated),23µM*,7%,i,10%,i
Cc1ccc(S(=O)(=O)n2ccc(=O)[nH]2)cc1,-6%,-3%,i,-11%,i
CCOC(=O)c1c(NC(=O)C2c3ccccc3Oc3ccccc32)sc(C)c1C,x,x,i,x,i
COc1cc(C(=O)NC23CC4CC(CC(C4)C2)C3)cc(OC)c1OC,u,17%,i,10%,i
O=C(CSC1=NC2(CCCCCC2)N=C1c1ccccc1)Nc1ccc2c(c1)OCCO2,14%,1%,i,u,i
COc1ccc(Cc2nnc(SCC(=O)c3ccc(OC)cc3)o2)cc1,-20%,6.5µM*,i,u,i
